Test results taken from PubChem BioAssay (NCATS).
Records with an inconclusive call do not appear. Calls of active or inactive are those of the source. Calls follow the shape of the dose curve; as a rule, active = well fitted inhibition curve with a large enough effect; inconclusive = small, poorly fitted or top-dose-only effect; inactive = no such curve, though single readings can be large or run the other way.

target: Rap guanine nucleotide exchange factor 3 (Homo sapiens) (UniProt O95398); assay: Confirmatory qHTS for antagonist of cAMP-regulated guanine nucleotide exchange factor 3 (EPAC1) (AID 1645880); settings: EPAC1 Rap1B-BODIPY-GDP exchange, fluorescence; activity, negative = inhibition: at 115 µM (top of the series); also: nearly all actives have a fitted effect of over 55% in size;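 as to activity, negative = inhibition: plate controls were DMSO only for no effect and full effect of the ATA control for full effect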
Outline: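 Released BODIPY-GDP fluoresces less than Rap1-bound BODIPY-GDP; the signal is followed at 480/540 nm at 5-min intervals over 30 min, after 5 min at room temperature. Reactions contain 100 nM EPAC1, 250 nM RAP1B-BODIPY-GDP and 50 uM GDP; results are normalized to ATA and DMSO.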
Potency is read from the fitted curve at half-maximal effect.

Chain of Rap guanine nucleotide exchange factor 3 (Homo sapiens) (O95398 whole entry, looked up): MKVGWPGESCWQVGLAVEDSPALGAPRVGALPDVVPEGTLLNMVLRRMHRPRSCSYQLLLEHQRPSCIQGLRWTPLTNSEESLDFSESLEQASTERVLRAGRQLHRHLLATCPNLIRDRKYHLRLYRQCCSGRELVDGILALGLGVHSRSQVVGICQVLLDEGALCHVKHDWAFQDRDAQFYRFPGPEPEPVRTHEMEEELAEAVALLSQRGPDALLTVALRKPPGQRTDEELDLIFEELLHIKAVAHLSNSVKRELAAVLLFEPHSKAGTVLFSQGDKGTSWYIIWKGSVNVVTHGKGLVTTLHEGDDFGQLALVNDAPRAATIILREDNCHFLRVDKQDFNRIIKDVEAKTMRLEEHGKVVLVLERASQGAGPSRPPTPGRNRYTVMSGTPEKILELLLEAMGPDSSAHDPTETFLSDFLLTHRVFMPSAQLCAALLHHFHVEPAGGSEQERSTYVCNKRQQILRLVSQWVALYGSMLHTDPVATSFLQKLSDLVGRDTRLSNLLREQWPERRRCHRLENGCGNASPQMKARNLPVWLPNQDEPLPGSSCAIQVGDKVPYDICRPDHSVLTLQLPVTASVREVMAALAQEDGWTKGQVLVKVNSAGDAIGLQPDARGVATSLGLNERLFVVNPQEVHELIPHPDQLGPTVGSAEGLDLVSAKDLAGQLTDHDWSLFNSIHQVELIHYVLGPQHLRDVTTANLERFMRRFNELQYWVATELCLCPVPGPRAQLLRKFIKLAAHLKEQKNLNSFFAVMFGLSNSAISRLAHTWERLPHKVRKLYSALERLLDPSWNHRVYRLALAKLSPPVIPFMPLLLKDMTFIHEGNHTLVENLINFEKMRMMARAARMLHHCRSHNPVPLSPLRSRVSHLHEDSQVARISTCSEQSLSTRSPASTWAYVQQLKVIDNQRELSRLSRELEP

activity, negative = inhibition, inactive:
COC(=O)[C@@H]1CC[C@@](C)(c2ccc(OC)cc2)C1(C)C -17.3%
Cc1nn(-c2c(Cl)cc(Cl)cc2Cl)c(=O)c2ccccc12 -23.4%
COc1ccc2[nH]cc(CCNc3ncncc3-c3ccccc3Cl)c2c1 -13.1%
COc1ccc(Cl)cc1NC(=O)CN1c2ccccc2CC1C (centres undefined) -29%
COc1ccc(-n2cc(-c3ccccc3)c3c(N4CCOCC4)ncnc32)cc1 -19.6%
CC(=O)N1N=C2c3ccccc3CCC2C1c1cccs1 (centres undefined) -15.2%
COc1ccccc1N(C)c1cc2c(c3c1ccn3C)C1CCC2O1 (centres undefined) -10.6%
COc1ccc(/C=C/C(=O)c2ccc(Cl)cc2)c(OC)c1 -29.3%
CCN(Cc1cc(=O)oc2cc(C)ccc12)c1ccccc1 -19.9%
C=C(C)Cn1c(C)cc(C)c(S(=O)(=O)c2ccccc2C)c1=O -23.8%
COc1ccc2c(c1)CCc1c(C(=O)N3CCCc4ccccc43)noc1-2 -20.6%
COc1ccc(Cl)cc1NC(=O)CN(C)Cc1ccc(OC)c(OC)c1 -18.2%
CCCCn1nnnc1C(c1cc2ccccc2o1)N1CCN(c2cc(C)nc3ccccc23)CC1 (centres undefined) -14.9%
COc1ccc2c(c1)CCc1c(C(=O)N(C)c3ccccc3)noc1-2 -20.3%
Cc1oc2cc(Br)c(O)c(Br)c2c1-c1ccccc1 -29.8%
CCCCn1nnnc1C(c1cc2ccccc2o1)N1CCCC1 (centres undefined) -20.2%
O=C1OC(c2ccccc2)(c2ccccc2)c2ccsc21 -11.5%
CCOc1ccc(S(=O)(=O)N2CCCCC2)c(C)c1C -26.5%

Potency, active:
CCn1c(=O)c(C(=O)NNS(=O)(=O)c2ccc(C)cc2)c(O)c2ccccc21 75.7 µM
